Inconclusive results are not listed. The source made the active and inactive calls. The call rests on the fitted dose curve; in most records, active means well fitted cell-killing curve with a large enough effect; inconclusive means small, poorly fitted or top-dose-only effect, or effect the other way; inactive means no such curve, though single readings can be large or run the other way.
Potency means the concentration at half of the fitted maximal effect.

A short description of the assay: Viability qHTS for spleen associated tyrosine kinase inhibitor (SYKi) drug resistant MV4-11 cells (AID 1963824). Further: nearly all actives have a fitted effect of over 35% in size. Particulars: SYKi-resistant MV4-11 viability, CellTiter-Glo, 72 h; series mostly up to 45 µM. The source says:
Department of Medicine, Hematology/Oncology
University Hospital Frankfurt, Germany.
Trials have shown promising clinical activity of the selective SYK inhibitor entospletinib in patients with high expressing HOXA9/MEIS1 acute leukemias. As the development of resistance mechanisms is a common problem in the use of targeted drugs, we performed a chemical library screen to identify drug sensitivities in SYK inhibitor resistant AML cells. […] Glucocorticoids are potent immunosuppressants which work in part by inhibiting the transcription of cytokine genes.
Described herein is a viability screen to look for activity in the SYK inhibitor drug resistant cell line against four NCATS compound libraries (MIPE 5.0, NPC, NPACT, and Kinase) totaling 11372 compounds. Active hits were reacquired for confirmation and further secondary assay testing.
SEQUENCE No. (e.g., 1, 2, 3, etc.); […] (e.g., Cells, Incubation, Reagent, etc.); VALUE; DESCRIPTION.
1; Media; 2uL; white, solid-bottom Corning assay plate.
2; Compounds; 23nL; Echo acoustic dispenser.
3; Cell; 5uL; 500 cells per well.
4: Incubation; 72hr; 37 C, 5% CO2, 95% humidity.
5; Reagent; 3uL; CellTiter-Glo reagent (Promega).
6; Incubation; 10min; room temperature.
7; Detection; Luminescence; ViewLux plate reader (PerkinElmer).
NOTES (numbers refer to Sequence numbers above
1. Quantitative high-throughput screening (qHTS) of small molecule compounds was conducted on drug resistant SYKi MV4-11 cell line.
2. Twenty-three nanoliter of small molecule compounds were added to each assay plates using the Echo acoustic dispenser (Beckman Coulter).
3. Cells were seeded into the assay plates at a final density of 500 cells in 5uL of media per well using the Multidrop Combi dispenser.
4. Plates were covered with stainless steel gasketed lids and incubated for 72 hours at standard cell culture conditions.
5. Viability was assessed by adding 3uL of CellTiter-Glo detection reagent (Promega).
6. Plates were covered with gasket lids and incubated for 10 minutes at room temperature.
7. Luminescence was measured on a ViewLux plate reader (PerkinElmer).
(Quantitative high-throughput screening tests each substance at several concentrations.)
For `CC1(C)CC[C@]2(NC(=O)C(C)(F)F)CC[C@]3(C)[C@H](C(=O)C=C4[C@@]5(C)C=C(C#N)C(=O)C(C)(C)[C@@H]5CC[C@]43C)[C@@H]2C1`, the Potency was 2630 nM (active).
The result for `COC(=O)[C@]12CCC(C)(C)C[C@H]1[C@H]1C(=O)C=C3[C@@]4(C)C=C(C#N)C(=O)C(C)(C)[C@@H]4CC[C@@]3(C)[C@]1(C)CC2` reads 2630 nM (active); that for `Nc1ccn(CC(CO)OCP(=O)(O)O)c(=O)n1` (stereo not drawn), “inactive”.

For the origin of these results see PubChem BioAssay (NCATS).
